Assay [1] can be described thus: NCI Yeast Anticancer Drug Screen. Data for the rad50 strain (AID 155).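 Further: 0% = growth of vehicle-only cultures of the same strain.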 Conditions: S. cerevisiae rad50 strain growth inhibition, stronger effect = higher value. In outline:
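Yeast carrying a defined DNA repair defect were exposed to test compounds, and growth was compared with vehicle-treated controls to give percent inhibition.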

A short description of assay [2]: NCI Yeast Anticancer Drug Screen. Data for the mec2-1 strain (AID 157). As to conditions: S. cerevisiae mec2-1 strain, stronger effect = higher value. In outline: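 Yeast mec2-1 mutant treated with compound. Readout: growth inhibition vs vehicle controls.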
Assay [3] is described as follows: NCI Yeast Anticancer Drug Screen. Data for the sgs1 mgt1 strain (AID 161).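 Further: 0% = growth of cultures given vehicle only.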 As to conditions: S. cerevisiae sgs1 mgt1 strain, stronger effect = higher value. In outline:
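Mutant yeast exposed to compound; growth scored against vehicle-only wells.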

The nature of assay [4]: NCI Yeast Anticancer Drug Screen. Data for the cln2 rad14 strain (AID 165).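 Further: 0% = growth equal to vehicle treated cultures.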 Conditions: S. cerevisiae cln2 rad14 strain, stronger effect = higher value. In outline:
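cln2 rad14 yeast strain; compound exposure; growth inhibition read vs vehicle controls.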

Assay [5] in a line: NCI Yeast Anticancer Drug Screen. Data for the bub3 strain (AID 167). Conditions: S. cerevisiae bub3 mutant strain, stronger effect = higher value. The method, boiled down:
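Compounds were applied to a genetically altered yeast strain carrying a cell-cycle control defect. Growth inhibition was scored against vehicle-treated controls.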

Assay [6] can be described thus: NCI Yeast Anticancer Drug Screen. Data for the mlh1 rad18 strain (AID 175). Conditions: S. cerevisiae mlh1 rad18 strain growth inhibition, stronger effect = higher value. In outline: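 Yeast w/ defined DNA-repair lesions; compound exposure; growth vs vehicle controls → % inhibition.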
Setting [7] is: at 5.0 µM (retest, dose inferred, filed as 0.5).
The mark [8] stands for this setting: at 50.0 µM (retest, dose inferred, filed as 5.0).

This is part of a sample that, as a whole, favours compounds with a hit. Of some 79,000 tested, about 15% had one in any assay. A number with no mark means an inactive call. The source made the active and inactive calls. No stated cut-off is given here; in the data, active means growth inhibition above about 70%; inactive means the rest.

Consider `CCOC(=O)c1c(Cl)nc2ccccc2c1N=[N+]=[N-]`, for which the growth inhibition in assay [1] (setting [7]) was -10%; in assay [1] (setting [8]), 77% (active); in assay [1] (at 50.0 µM), 79.3% (active); in assay [2] (setting [7]) it was 14%; in assay [2] (setting [8]), 95% (active); in assay [2] (at 50.0 µM), 82.5% (active). For the same molecule, the growth inhibition was -13% in assay [3] (setting [7]); 93% (active) in assay [3] (setting [8]); 88.7% (active) in assay [3] (at 50.0 µM); 20% in assay [4] (setting [7]); 86% (active) in assay [4] (setting [8]); 58% in assay [4] (at 50.0 µM). In addition, the growth inhibition in assay [5] (setting [7]) was -21%; in assay [5] (setting [8]), 81% (active); in assay [5] (at 50.0 µM), 86.8% (active); in assay [6] (setting [7]) it was 2%; in assay [6] (setting [8]) it was 95% (active); in assay [6] (at 50.0 µM) it was 89.5% (active).

On to `CC(C)(C)C(=O)Nc1ccc2c(c1)C(=O)c1ccccc1C2=O`, for which the growth inhibition in assay [1] (setting [7]) was 62%; in assay [1] (setting [8]), 96% (active); in assay [1] (at 50.0 µM), 82% (active); in assay [2] (setting [7]), 44%; in assay [2] (setting [8]), 85% (active); in assay [2] (at 50.0 µM) it was 79.2% (active). Moreover, the growth inhibition in assay [3] (setting [7]) was 44%; in assay [3] (setting [8]) it was 91% (active); in assay [3] (at 50.0 µM), 80.7% (active); in assay [4] (setting [7]), 38%; in assay [4] (setting [8]), 75% (active); in assay [4] (at 50.0 µM), 83.2% (active). Further, the growth inhibition is 46% in assay [5] (setting [7]); 71% (active) in assay [5] (setting [8]); 87.5% (active) in assay [5] (at 50.0 µM); 62% in assay [6] (setting [7]); 96% (active) in assay [6] (setting [8]); 86.5% (active) in assay [6] (at 50.0 µM).

As for `Cc1cc(N)c(C)c2c1[nH]c1ccc(Br)cc12`, the growth inhibition was 1% in assay [1] (setting [7]); 96% (active) in assay [1] (setting [8]); 54.1% in assay [1] (at 50.0 µM); -3% in assay [2] (setting [7]); 89% (active) in assay [2] (setting [8]); 42.1% in assay [2] (at 50.0 µM). The growth inhibition was -6% in assay [3] (setting [7]); 98% (active) in assay [3] (setting [8]); 77.2% (active) in assay [3] (at 50.0 µM); -4% in assay [4] (setting [7]); 58% in assay [4] (setting [8]); 17.7% in assay [4] (at 50.0 µM). Further, the growth inhibition is -3% in assay [5] (setting [7]); 95% (active) in assay [5] (setting [8]); 87.2% (active) in assay [5] (at 50.0 µM); 3% in assay [6] (setting [7]); 98% (active) in assay [6] (setting [8]); 38.5% in assay [6] (at 50.0 µM).

`O=C1CN(CCN2CCOCC2)CC(=O)N2CCCCN12`: the growth inhibition is 1% in assay [1] (setting [7]); -1% in assay [1] (setting [8]); 3.3% in assay [1] (at 50.0 µM); -2% in assay [2] (setting [7]); -1% in assay [2] (setting [8]); 2.55% in assay [2] (at 50.0 µM). Also, the growth inhibition was 3% in assay [3] (setting [7]); 7% in assay [3] (setting [8]); 32.6% in assay [3] (at 50.0 µM); -8% in assay [4] (setting [7]); 2% in assay [4] (setting [8]); 11.6% in assay [4] (at 50.0 µM). For the same molecule, the growth inhibition in assay [5] (setting [7]) is -6%; in assay [5] (setting [8]), -3%; in assay [5] (at 50.0 µM), 5.7%; in assay [6] (setting [7]), -1%; in assay [6] (setting [8]) it was -2%; in assay [6] (at 50.0 µM) it was 1.45%.

As to `c1ccc(N=Nc2n[nH]c3ccccc23)cc1`, the growth inhibition in assay [1] (setting [7]) was -144%; in assay [1] (setting [8]), 94% (active); in assay [1] (at 50.0 µM) it was 98.6% (active); in assay [2] (setting [7]), -51%; in assay [2] (setting [8]), 74% (active); in assay [2] (at 50.0 µM), 98.8% (active). For the same molecule, the growth inhibition in assay [3] (setting [7]) is -66%; in assay [3] (setting [8]), 85% (active); in assay [3] (at 50.0 µM), 92.6% (active); in assay [4] (setting [7]), -59%; in assay [4] (setting [8]), 29%; in assay [4] (at 50.0 µM) it was 98% (active). Also, the growth inhibition is -65% in assay [5] (setting [7]); 91% (active) in assay [5] (setting [8]); 97.1% (active) in assay [5] (at 50.0 µM); -119% in assay [6] (setting [7]); 94% (active) in assay [6] (setting [8]); 97% (active) in assay [6] (at 50.0 µM).

As for `CCNC1(C2c3ccccc3-c3ccccc32)c2ccccc2-c2ccccc21`, the growth inhibition in assay [1] (setting [7]) was 13%; in assay [1] (setting [8]), 84% (active); in assay [1] (at 50.0 µM), 20%; in assay [2] (setting [7]), -17%; in assay [2] (setting [8]) it was 25%; in assay [2] (at 50.0 µM) it was 11.8%. In addition, the growth inhibition in assay [3] (setting [7]) is 4%; in assay [3] (setting [8]), 84% (active); in assay [3] (at 50.0 µM), 44.1%; in assay [4] (setting [7]) it was -12%; in assay [4] (setting [8]), 36%; in assay [4] (at 50.0 µM), 18.5%. Also, the growth inhibition in assay [5] (setting [7]) was -4%; in assay [5] (setting [8]) it was 71% (active); in assay [5] (at 50.0 µM), 58.4%; in assay [6] (setting [7]), 30%; in assay [6] (setting [8]) it was 74% (active); in assay [6] (at 50.0 µM), 37%.

As to `CCC(/C=C/C(C)C1CCC2C3CC=C4C/C(=N/NC(N)=O)CCC4(C)C3CCC12C)C(C)C` (configuration not stated), the growth inhibition is -7% in assay [1] (setting [7]); 6% in assay [1] (setting [8]); 9.95% in assay [1] (at 50.0 µM); -3% in assay [2] (setting [7]); 2% in assay [2] (setting [8]); 9.3% in assay [2] (at 50.0 µM). The growth inhibition was -3% in assay [3] (setting [7]); -5% in assay [3] (setting [8]); 50.9% in assay [3] (at 50.0 µM); -7% in assay [4] (setting [7]); -9% in assay [4] (setting [8]); -1.15% in assay [4] (at 50.0 µM). For the same molecule, the growth inhibition in assay [5] (setting [7]) is -3%; in assay [5] (setting [8]), 2%; in assay [5] (at 50.0 µM) it was 24.1%; in assay [6] (setting [7]) it was -3%; in assay [6] (setting [8]) it was 5%; in assay [6] (at 50.0 µM), 28.9%.

As to `CCCC(O)[C@@]1(CC)CC(C)C(O)(C2(C)C[C@H](C)[C@@H](C(CC)C(=O)C(C)[C@@H](O)[C@H](C)C3OC(O)(C(CC)C(=O)O)[C@@H](C)C(O)C3CC)O2)O1` (some centres not stated), the growth inhibition in assay [1] (setting [7]) is -9%; in assay [1] (setting [8]), -13%; in assay [1] (at 50.0 µM), 14.7%; in assay [2] (setting [7]), -27%; in assay [2] (setting [8]), -13%; in assay [2] (at 50.0 µM) it was 23.1%. Further, the growth inhibition in assay [3] (setting [7]) was -9%; in assay [3] (setting [8]), -6%; in assay [3] (at 50.0 µM) it was 23.3%; in assay [4] (setting [7]) it was 0%; in assay [4] (setting [8]) it was 28%; in assay [4] (at 50.0 µM), 29.3%. Also, the growth inhibition is -10% in assay [5] (setting [7]); -14% in assay [5] (setting [8]); 25.9% in assay [5] (at 50.0 µM); -10% in assay [6] (setting [7]); -8% in assay [6] (setting [8]); 85.9% (active) in assay [6] (at 50.0 µM).

Consider `CCN(CC)c1ccc(N=C2C=C(C(=O)Nc3cccc(Cl)c3)C(=O)c3ccccc32)c(C)c1`, for which the growth inhibition was -1% in assay [1] (setting [7]); -12% in assay [1] (setting [8]); -17.9% in assay [1] (at 50.0 µM); 8% in assay [2] (setting [7]); 32% in assay [2] (setting [8]); -7% in assay [2] (at 50.0 µM). In addition, the growth inhibition in assay [3] (setting [7]) is -30%; in assay [3] (setting [8]) it was -23%; in assay [3] (at 50.0 µM), -9.25%; in assay [4] (setting [7]) it was -4%; in assay [4] (setting [8]), -7%; in assay [4] (at 50.0 µM), 38.4%. In addition, the growth inhibition in assay [5] (setting [7]) is 0%; in assay [5] (setting [8]), -12%; in assay [5] (at 50.0 µM) it was -4.35%; in assay [6] (setting [7]), -34%; in assay [6] (setting [8]), -43%; in assay [6] (at 50.0 µM), -27.2%.

These data come from PubChem BioAssay (NCI).
